The record followed here is PubChem BioAssay AID743279 (National Center for Advancing Translational Sciences (NCATS), 2014).

About 17,000 (4.7%) of roughly 360,000 compounds were called active. Not shown: some 5% with an inconclusive outcome. Cut-off read from the data, not from the text of the source: active = activity change below about -50%; inconclusive = mostly about -30% to -49%; inactive = weaker than that. What follows is part of a selection rich in actives, with near analogues and random picks from the rest.
% is set by controls: 0 for no effect and ±100 for the full control effect.

The assay in a line: qHTS for Inhibitors of Inflammasome Signaling: IL-1-beta AlphaLISA Primary Screen. The settings on record: THP-1 LPS/ATP IL-1B secretion, 16 h; at 57.5 µM, active compounds read low. The procedure, abridged:
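THP-1 cells pretreated 1 hr with compounds (up to 57.5 uM final), then stimulated with LPS (250 ng/mL final) plus ATP (1.25 mM final); secreted IL-1B measured by AlphaLISA after 16 hr, decreased signal indicating inhibition.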
In general terms: In qHTS, concentration-response curves come from the screen itself.
Take `O=C(CNC(=O)N1CC(=O)Nc2ccccc21)Nc1ccc(Br)cc1F`: the activity change was 16.8% (inactive).

In the case of `CCCCN1CC(C)(C)[C@H](CC(=O)Nc2ccc(Br)cc2)C1=O`, the activity change was -25.6% (inactive).

Turning to `CCOc1ccc(CCNC(=O)CSc2cc(=O)n(C)c3ccc(Cl)cc23)cc1OCC`, the activity change was 15.4% (inactive).

Consider `O=C(NC1CCN(Cc2ccccc2)CC1)c1ccc(Oc2cc(Cl)cc(Cl)c2)o1`, for which the activity change is -70.1% (active).

Consider `COC(=O)c1ccc(NCC(=O)c2ccccc2)cc1`, for which the activity change is -20.4% (inactive).

Consider `COc1cc(OC)cc(C(=O)NCCSCc2ccc(Cl)cc2)c1`, for which the activity change is 0.652% (inactive).

As for `Cc1cccc(S(=O)(=O)N(C)C[C@H]2OCc3cnnn3CCCC(=O)N([C@@H](C)CO)C[C@H]2C)c1`, the activity change is 16.6% (inactive).

On to `COc1ccc(-c2cc(C3CCN(c4ncccc4[N+](=O)[O-])CC3)[nH]n2)cc1`, for which the activity change is -28.8% (inactive).

On to `NS(=O)(=O)c1ccc(NC(=O)/C=C/c2ccccc2Cl)cc1`, for which the activity change is -17.1% (inactive).

Turning to `CC(=O)c1cccc(NC(=S)N2CCCC2)c1`, the activity change was 24.4% (inactive).

In the case of `Cc1ccc(-c2nn(-c3ccccc3)cc2C(=O)NCCCN2CCCC2=O)cc1`, the activity change is 0% (inactive).

`CCOc1ccc(OCc2ccc(C(=O)N(C)c3ccccc3)o2)cc1`: the activity change was -7.29% (inactive).

Turning to `O=C(C1=C[C@H](c2ccc(C(F)(F)F)cc2)C[C@H](OCc2ccc(CO)cc2)O1)N1CCN(Cc2ccccc2)CC1`, the activity change was -80.4% (active).

Consider `CCCCNC(=O)C(C)N(CCN(C)C)C(=O)CCCCCN1C(=O)NC(c2ccc(Cl)cc2)C(C(=O)OCc2ccccc2)=C1C` (stereo not given), for which the activity change is -52.2% (active).

For `COC(=O)CCCCC1=CCC2C(=O)C=C(O)C2C1` (stereo not given), the activity change is 46.8% (inactive).

On to `CCOC(=O)C1=C(c2ccccc2)NC(=O)NC1c1cc(OC)c(OC)cc1OC` (stereo not given), for which the activity change was -5.44% (inactive).

Turning to `COc1ccc(-c2coc3c(C(=O)NC(C)C)cccc23)c(C)c1`, the activity change was -10.6% (inactive).

For the compound `NC(=S)NN=Cc1ccc(OC(=O)COc2cc(Cl)c(Cl)cc2Cl)cn1`, the activity change is 119% (inactive).

Turning to `COc1ccc(NC(=O)C(Br)C(C)C)cc1` (stereo not given), the activity change was -18.5% (inactive).

Consider `C[C@H]1COc2cc(N3CCSCC3)ccc2S(=O)(=O)N1`, for which the activity change is 26.2% (inactive).

Turning to `COc1ccc(C(=O)NCC2CCCO2)cc1S(=O)(=O)NCc1ccc(Cl)cc1` (stereo not given), the activity change was -8.62% (inactive).

For `CC(C)(C)c1ccc(/C=C/C(=O)NCCCn2ccnc2)cc1`, the activity change is -13.5% (inactive).

For the compound `CCCNC(=O)CSc1nc(Cc2ccccc2)nc2ccccc12`, the activity change was -58.7% (active).

For `CC1C(=O)N(Cc2ccccc2)c2ccccc2N1C(=O)c1ccccc1` (stereo not given), the activity change was 0.175% (inactive).

With `COc1cccc(-c2cc3nc4c(c(N5CCC6(CC5)OCCO6)n3n2)CCCC4)c1`, the activity change was -96.1% (active).

With `Cc1ccc(-c2nn(-c3ccccc3)cc2C(=O)Nc2cccc(S(=O)(=O)N3CCOCC3)c2)cc1`, the activity change was -2.09% (inactive).

In the case of `COc1ccc(OC)c(C(=O)c2ccc(Cl)cc2)c1`, the activity change was 1.55% (inactive).

Turning to `CC(C)(C)C(=O)NNC(=O)c1ccc(Oc2cc(Cl)cc(Cl)c2)o1`, the activity change was 6.58% (inactive).

Turning to `Cc1ccccc1-c1nc(CS(=O)(=O)CC(=O)NC(C)c2ccccc2)c(C)o1` (stereo not given), the activity change is -61.7% (active).

For `COc1cc(/C=N/NC(=O)Cc2ccccc2)cc(OC)c1OC`, the activity change is 11.4% (inactive).

For `CCOC(=O)CSc1ccccn1`, the activity change was 3.79% (inactive).

In the case of `O=C(O)CCn1cc(/C=C/C(=O)c2ccc(Cl)cc2)c(-c2cccc(Br)c2)n1`, the activity change is -96.6% (active).

For `Cc1ccc(S(=O)(=O)Nc2ccccc2CNc2c(C)n(C)n(-c3ccccc3)c2=O)cc1`, the activity change was -4.94% (inactive).

Take `C[C@H]1CN([C@@H](C)CO)C(=O)c2cc(-c3ccccc3F)cnc2O[C@H]1CN(C)C(=O)C1CCOCC1`: the activity change was 13.6% (inactive).

For the compound `O=P(O)(CP(=O)(c1ccccc1)c1ccccc1)c1ccccc1O`, the activity change is -5.18% (inactive).

In the case of `COc1ccc(S(=O)(=O)N2CCc3ccccc32)cc1C(=O)Nc1cc(S(C)(=O)=O)ccc1Cl`, the activity change was 47.6% (inactive).

Regarding `CC1Cc2[nH][nH]c(=O)c2C(C2CC2)O1` (stereo not given), the activity change is -5% (inactive).

Take `Cc1ccc(O)c(-c2cc(C(=O)NCc3ccccc3)[nH]n2)c1`: the activity change is -0.0227% (inactive).

In the case of `CC=CCn1c(SCCCc2ccccc2)nc2c1c(=O)[nH]c(=O)n2C`, the activity change was 34.7% (inactive).

For the compound `CC(CO)N1CCS(=O)(=O)CC1` (stereo not given), the activity change is 19.8% (inactive).

As to `CCCCCCn1c(=O)n2n(c1=O)C[C@]1(OC(=O)NCc3ccc(OC)c(OC)c3)CN(S(=O)(=O)c3ccc(C)cc3)C[C@]1(O)C2`, the activity change was -2.71% (inactive).

As for `CCOC(=O)Nc1ccc(S(=O)(=O)N(C)C(C)C)cc1`, the activity change is 24% (inactive).

`Cn1c(CNC(=O)c2ccco2)nnc1SCC(=O)N1CCN(c2ccccc2)CC1`: the activity change was 52% (inactive).

On to `O=C(c1ccccc1)c1ccc(C(=O)N2CCN(c3ccccc3)CC2)cc1`, for which the activity change was -8.14% (inactive).

Turning to `COc1ccc(CCC(=O)Nc2ccc(Cl)c(S(=O)(=O)N3CCOCC3)c2)cc1OC`, the activity change is -24.7% (inactive).

With `COC(=O)[C@@]12C[C@@H](CC(=O)N3CCC(c4ccccc4)CC3)C(=O)N(Cc3ccccc3)C1=CCC(C)(C)C2`, the activity change is -70.2% (active).

`Cc1[nH]c2ccccc2c1C(=O)CSCC(=O)O`: the activity change is 10.6% (inactive).

Take `CN(CC(=O)Nc1ccc(Cl)cc1)C(=O)c1ccc(COc2ccccc2)cc1`: the activity change was 5.98% (inactive).

`CC1(C(=O)NCc2ccccc2)CSCC(=O)N1CCCn1ccnc1` (stereo not given): the activity change was -3.98% (inactive).

In the case of `COCOCCn1cc(CN2CCS(=O)(=O)N(Cc3ccc(-c4cccc(N(C)C)c4)cc3)C(CC(C)C)C2=O)nn1` (stereo not given), the activity change was -1.55% (inactive).

Regarding `COc1ccc2nc(N3C(=O)C(O)=C(C(=O)c4ccco4)C3c3ccco3)sc2c1` (stereo not given), the activity change was 23.2% (inactive).

As for `CNC(=O)C[C@H]1C(=O)N(c2ccc(OC)cc2)C[C@@H]1Cc1ccccc1`, the activity change was -12.1% (inactive).

With `O=C(c1ccncc1)N1CCN(c2ccc3ccccc3n2)CC1`, the activity change was 5.08% (inactive).

For the compound `CN1c2ccc(C=O)c3c(C=O)ccc(c23)N(C)C1(C)C`, the activity change was -96.3% (active).

With `CC(O)CNCCOc1cccc(Oc2ccccc2)c1` (stereo not given), the activity change was -29% (inactive).

As for `CS(=O)(=O)N(CC(=O)N1CCN(Cc2ccccc2)CC1)c1ccc2c(c1)OCCO2`, the activity change is -2.68% (inactive).

`CCCNC(=O)C[C@@H]1CC[C@@H]2[C@H](COC[C@H](O)CN2C(=O)c2cc(Cl)cc(Cl)c2)O1`: the activity change is 35% (inactive).

For `NC(c1csc(NC(=O)Nc2ccccc2Oc2ccccc2)n1)c1ccccc1Cl` (stereo not given), the activity change is -71.7% (active).

For the compound `CCc1ccc(C(CNc2nc(C(F)(F)F)nc3ccccc23)N(C)C)cc1` (stereo not given), the activity change was -104% (active).

As for `Cc1ccc(-n2c(SCC(=O)N3CCC(C(=O)O)CC3)nc3ccccc3c2=O)cc1C`, the activity change is 6.5% (inactive).

For `CCOc1ccc(N(C(=O)c2snc(C(N)=O)c2N)C(C(=O)NCC2CCCO2)c2c[nH]c3ccccc23)cc1` (stereo not given), the activity change was -52.3% (active).

As for `CN=C1SC(C(=O)O)CC(=O)N1C` (stereo not given), the activity change was 0.415% (inactive).

Take `CC(C(=O)NC1CCCC1)N1CCN(S(=O)(=O)c2ccccc2Cl)CC1` (stereo not given): the activity change was -3.55% (inactive).

Take `O=C(Nc1ccc(F)cc1)C(=O)c1cn(CC(=O)N2CCOCC2)c2ccccc12`: the activity change was 8.7% (inactive).

For the compound `COc1ccc(C2=NN(C(=O)CSc3nnnn3C)C(c3ccco3)C2)cc1` (stereo not given), the activity change is -17.6% (inactive).

Regarding `Cc1cc(C)cc(C(=O)NC(CC(N)=O)c2ccc(N3CCC(N4CCCCC4)CC3)c([N+](=O)[O-])c2)c1` (stereo not given), the activity change is -16.2% (inactive).

Consider `O=C(OCc1cn([C@H]2C[C@H](c3ccccc3)N(C(=O)c3cccs3)C[C@@H]2O)nn1)c1ccccc1`, for which the activity change is 9.57% (inactive).

As for `Cc1cc(C(=O)N2CCCC2(C)C(=O)O)c(C)o1` (stereo not given), the activity change is -11.9% (inactive).

`CCc1nc2ccc(C(=O)NC3CCN(Cc4ccccc4)CC3)cn2c1N(CC)CCOC`: the activity change was -7.01% (inactive).

With `Cc1cc(C)c2c(n1)nn1c(-n3ccnc3)cc(C)nc21`, the activity change is -75.6% (active).

Turning to `Cc1nc2sc3c(c2c(=O)n1NC(=O)CCl)CCCC3`, the activity change was -80.7% (active).

On to `O=C1NC[C@H](Cc2ccc(O)cc2)N(C[C@H]2CCCN2C[C@H](Cc2ccccc2)N2C[C@H](Cc3ccccc3)N(CCc3ccccc3)C(=O)C2=O)C1=O`, for which the activity change was -12.9% (inactive).

Consider `CC[C@]12c3[nH]c4ccc(OC)cc4c3CCN1C(=O)C(CC(=O)NCc1ccco1)C[C@@H]2C(=O)N1CCN(C(=O)C2CC2)CC1` (stereo not given in full), for which the activity change was 16.2% (inactive).

Consider `CCCCOc1ccc(CSC(=N)N)cc1[N+](=O)[O-]`, for which the activity change is -102% (active).

Regarding `COCCN(CCOC)S(=O)(=O)c1ccc(/C(O)=C(\C#N)c2nc3ccccc3[nH]2)cc1`, the activity change was -11.3% (inactive).

For the compound `COC(=O)[C@H](CCSC)NC(=O)Nc1ccc(OC)cc1`, the activity change is 16.7% (inactive).

`CCn1ncc(C2=NOC(C(=O)N3CCN(c4ccccc4)CC3)C2)c1C` (stereo not given): the activity change is 3.63% (inactive).

In the case of `C[N+](C)(C)CCNC(=O)c1c[nH]c2ccccc12`, the activity change is 24.4% (inactive).

As for `CCN1CCN(C(=O)C2CCN(S(=O)(=O)c3cc(Cl)ccc3Cl)CC2)CC1`, the activity change was 24.2% (inactive).

Consider `COCCCNCC(=O)Nc1sc(C)c(C)c1C(=O)OC`, for which the activity change was 0.516% (inactive).

On to `Cc1ccccc1-c1nc(NC(C)C)nc2cc(-c3ccccc3)sc12`, for which the activity change is 19.3% (inactive).

As to `COc1ccc2sc(-c3ccccc3OC)c(-c3ccc(OCCN4CCCC4)cc3)c2c1`, the activity change was -51% (active).

On to `CC(OC(=O)c1ccc(NC(=O)CC#N)cc1)C(=O)Nc1ccc(S(=O)(=O)N2CCCC2)cc1` (stereo not given), for which the activity change was -25.9% (inactive).

Turning to `Cc1ccc(CNC(=O)c2cccnc2Cl)cc1`, the activity change was 55.4% (inactive).

With `CC(C)(C)N1C(=O)c2c(C(=O)OCc3ccccc3)[nH]c(-c3ccccc3)c2C1=O`, the activity change was 11.9% (inactive).

With `Cc1cc(NC(=O)CCC(=O)N(c2cccc(F)c2)C(C(=O)NC2CCCC2)c2ccncc2)no1` (stereo not given), the activity change is 10.2% (inactive).

On to `Nc1ncnc2c1ncn2[C@@H]1O[C@H](C(=O)N2CCCN(Cc3ccccc3F)CC2)[C@@H](O)[C@H]1O`, for which the activity change was 2.81% (inactive).

As for `Clc1ccc(-c2cc(C3CCNCC3)[nH]n2)c(Cl)c1`, the activity change was -79.9% (active).

With `Cn1c(=O)c([N+](=O)[O-])c(Oc2ccccc2)c2ccccc21`, the activity change was -86.4% (active).

With `O=C(N[C@@H](Cc1ccccc1)C(=O)OCc1ccccc1)c1nc[nH]c1C(=O)NC1CCNCC1`, the activity change is -10% (inactive).
